VACV Venus inh: qHTS for Stage-Specific Inhibitors of Vaccinia Orthopoxvirus: Venus Reporter Primary qHTS; Potency, µM (top dose mostly 36.5 µM), usual class: inhibitors; Vaccinia virus Venus reporter expression, fluorescence; AID 720580, 2013; 330,000 compounds, 0.46% hits; calls by dose curve; tested in A549 cells; note: nearly all actives have a fitted effect of over 30% in size
AmpC inh no detg: qHTS Inhibitors of AmpC Beta-Lactamase (assay without detergent); P00811; AmpC nitrocefin hydrolysis, absorbance 480 nm, 0.0001% Triton; Potency, µM (top dose mostly 57.1 µM), actives largely listed as inhibitors; 330,000 compounds, 0.52% hits; note: nearly all actives have a fitted effect of over 20% in size
Target sequence (P00811 whole entry, looked up): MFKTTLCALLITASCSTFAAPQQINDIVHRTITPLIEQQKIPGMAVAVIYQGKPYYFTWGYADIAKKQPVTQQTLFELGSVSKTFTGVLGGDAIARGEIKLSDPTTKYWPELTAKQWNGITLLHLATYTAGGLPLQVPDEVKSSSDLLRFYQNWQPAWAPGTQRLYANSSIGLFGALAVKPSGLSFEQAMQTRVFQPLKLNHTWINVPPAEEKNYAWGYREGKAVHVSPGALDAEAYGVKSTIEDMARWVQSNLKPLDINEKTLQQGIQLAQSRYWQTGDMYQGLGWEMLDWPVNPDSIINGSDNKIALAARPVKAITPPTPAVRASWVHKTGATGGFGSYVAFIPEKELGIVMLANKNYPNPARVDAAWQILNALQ
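AmpC (5.3 nM in the dispensed reagent) in 20 mM phosphate pH 7.0 with 0.01% (detergent screen) or 0.0001% Triton X-100 was preincubated with compounds for 15 min at room temperature. Nitrocefin was then added from an 800 uM solution, and hydrolysis was followed at 480 nm.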
AmpC detergent: qHTS Inhibitors of AmpC Beta-Lactamase (assay with detergent) | P00811 | AmpC hydrolysis of nitrocefin, absorbance 480 nm, 0.01% Triton | Potency, µM (titrated, usually from 114 µM), actives largely listed as inhibitors | 370,000 compounds, 0.041% hits; note: nearly all actives have a fitted effect of over 25% in size
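20 mM phosphate pH 7.0 + 0.01% (detergent screen) or 0.0001% Triton X-100; 5.3 nM AmpC reagent; cpd preinc 15 min RT; nitrocefin (800 uM stock) to start; A480 q20 s × 4 min; Activity was normalised to no-enzyme and no-compound control wells.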
VACV mCherry inh: qHTS for Stage-Specific Inhibitors of Vaccinia Orthopoxvirus: mCherry Reporter Primary qHTS. Vaccinia virus mCherry reporter infection, fluorescence. Potency, µM (series often up to 36.5 µM), actives largely listed as inhibitors. 310,000 compounds, 0.63% hits; calls by dose curve; tested in A549 cells; note: nearly all actives have a fitted effect of over 35% in size
Hits are given with their value. Compounds with a hit are over-represented: about 1.1% of the library has one in this group of screens. Unless noted, calls come from the whole dose curve; as a rule, active = well fitted curve in the direction sought with a large enough effect; inconclusive = small, poorly fitted or top-dose-only effect, or another doubt; inactive = no such curve, though single readings can be large; an effect the other way counts as inactive or inconclusive.

What do the screens show for `CCN(CC)CCNC(=O)C(Cl)=C1C(Cl)=C(Cl)C(Cl)=C1Cl`?
VACV Venus inh: 0.794µM; VACV mCherry inh: 2µM

Results for CCn1c(-c2ccccc2F)nc2cc(NC(C)=O)cc(C(=O)N3CCC[C@H]3C(=O)OC)c21 ?
VACV Venus inh: inactive; VACV mCherry inh: inactive

How did COc1ccccc1C1CN(Cc2cccc(OCCO)c2)Cc2ccccc2O1 (stereo unspecified) do in these assays?
VACV Venus inh: inactive; VACV mCherry inh: inactive

Results for Cc1cc(CNC(=O)c2cnn(-c3ncc4c(n3)-c3ccccc3CC4)c2C2CC2)on1 ?
VACV Venus inh: inactive; VACV mCherry inh: inactive

What do the screens show for `COc1ccc(/C=C/C2=CC(C)(C)NC(=S)N2)cc1`?
VACV Venus inh: inactive; AmpC inh no detg: 8.91µM; AmpC detergent: inactive; VACV mCherry inh: inactive

How did Cc1cc(N2CCCC2)nc2ccc(NC(=S)NCCCN3CCC(C)CC3)cc12 do in these assays?
VACV Venus inh: inconclusive; AmpC inh no detg: inactive; AmpC detergent: inactive; VACV mCherry inh: 14.1µM

What do the screens show for `O=C(c1cnn(-c2nccc(-c3ccco3)n2)c1C1CC1)N1CCCCC1c1cccnc1` (stereo unspecified)?
VACV Venus inh: inactive; VACV mCherry inh: inactive

Results for O=C(Oc1c(-c2ccccc2Cl)oc2ccccc2c1=O)c1ccc(Cl)cc1 ?
VACV Venus inh: inactive; AmpC inh no detg: 18µM; AmpC detergent: inactive; VACV mCherry inh: inactive

What do the screens show for `Cc1ccnc(Nc2nc(-c3sc(C)nc3C)cs2)c1`?
VACV Venus inh: inconclusive; VACV mCherry inh: 3.5µM

How did CCC1CSC(Nc2ccc(C(=O)/C=C/c3ccc(Br)cc3)cc2)=N1 (stereo unspecified) do in these assays?
VACV Venus inh: inactive; AmpC inh no detg: inactive; AmpC detergent: inactive; VACV mCherry inh: inactive

How did CCCOc1ccc(C(=O)NNC(=S)NC(=O)c2cccs2)cc1 do in these assays?
VACV Venus inh: inconclusive; AmpC inh no detg: inactive; AmpC detergent: inactive; VACV mCherry inh: 10µM

What do the screens show for `Cc1nc2nc(SCC(=O)c3cccc([N+](=O)[O-])c3)[nH]c2cc1Br`?
VACV Venus inh: inactive; AmpC inh no detg: inactive; AmpC detergent: inactive; VACV mCherry inh: inactive

Results for Cc1nnc(-c2ccccc2)c(=O)n1/N=C/c1c(O)ccc2ccccc12 ?
VACV Venus inh: inconclusive; AmpC inh no detg: inactive; AmpC detergent: inactive; VACV mCherry inh: 3.2µM

How did CCCN(CC1CC1)S(=O)(=O)c1ccc(S(N)(=O)=O)cc1 do in these assays?
VACV Venus inh: inactive; AmpC inh no detg: 0.501µM; AmpC detergent: inconclusive; VACV mCherry inh: inactive

What do the screens show for `Cc1ccc(NC(=O)Cn2ncc(Cl)c(Cl)c2=O)cc1S(=O)(=O)N1CCCCC1`?
AmpC inh no detg: 4µM; AmpC detergent: inactive

How did Cc1cc(C)nc(NS(=O)(=O)c2ccc(NC(=S)NC(=O)CC(C)C)cc2)n1 do in these assays?
VACV Venus inh: 11µM; AmpC inh no detg: inactive; AmpC detergent: inactive; VACV mCherry inh: 11µM

What do the screens show for `C=C(C)C1CC=C(C)/C(=N/NC(=O)c2ccccc2[N+](=O)[O-])C1` (stereo unspecified)?
VACV Venus inh: inactive; AmpC inh no detg: 16µM; AmpC detergent: inactive; VACV mCherry inh: inactive

How did S=C(NCCCN(Cc1ccc(Cl)cc1)c1ccc(Br)cn1)NCc1ccc2nc[nH]c2c1 do in these assays?
VACV Venus inh: inactive; VACV mCherry inh: inactive

How did CCN(CC)c1ccc(/C=C/c2ccccn2)cc1 do in these assays?
VACV Venus inh: inactive; VACV mCherry inh: inactive

Results for O=C(NN=C1CCCC1)c1[nH]c2ccc(Br)cc2c1-c1ccccc1 ?
VACV Venus inh: inconclusive; AmpC inh no detg: inactive; AmpC detergent: inactive; VACV mCherry inh: 11.2µM

What do the screens show for `CN(CC(=O)Nc1ccc(Cl)c(C(F)(F)F)c1)C(=O)c1cn2ccccc2n1`?
VACV Venus inh: inactive; AmpC inh no detg: 35µM; AmpC detergent: inactive; VACV mCherry inh: inactive

How did CCCN(CCC)S(=O)(=O)c1ccc(NS(C)(=O)=O)cc1 do in these assays?
VACV Venus inh: inactive; AmpC inh no detg: inactive; AmpC detergent: inactive; VACV mCherry inh: inactive

What do the screens show for `Cc1ccc(-c2csc(N)n2)cc1`?
VACV Venus inh: inconclusive; VACV mCherry inh: 11.2µM

How did C=CCn1c(SCC(N)=O)nc2ccccc2c1=O do in these assays?
VACV Venus inh: inactive; VACV mCherry inh: inactive

How did NC(Cc1cc(O)c(O)cc1O)C(=O)O (stereo unspecified) do in these assays?
VACV Venus inh: inactive; AmpC inh no detg: 7.08µM; AmpC detergent: 50.1µM; VACV mCherry inh: inactive

Results for COc1cc(N(Cc2ccccc2)Cc2ccccc2)c2ncn(C(C)C)c2c1 ?
VACV Venus inh: inactive; AmpC inh no detg: inactive; AmpC detergent: inactive; VACV mCherry inh: inactive

How did O=C(NNc1ccccc1F)c1sccc1Cl do in these assays?
VACV Venus inh: inactive; VACV mCherry inh: inactive

How did CCN(CC)CCNc1ccc(CO)c2sc3ccccc3c(=O)c12 do in these assays?
VACV Venus inh: inconclusive; AmpC inh no detg: inactive; AmpC detergent: inactive; VACV mCherry inh: inactive

Results for COc1ccc(/C=C/C=C2C(=O)NC(=S)NC2=O)cc1 ?
VACV Venus inh: inactive; VACV mCherry inh: inactive

What do the screens show for `Cc1cc(N/N=C/c2cccc([N+](=O)[O-])c2)nc(-n2nc(C)cc2C)n1`?
VACV Venus inh: inactive; AmpC inh no detg: inactive; AmpC detergent: inactive; VACV mCherry inh: inactive

How did O=C(Cn1c(=O)oc2cc(S(=O)(=O)N3CCCCCC3)ccc21)NC1CCCCCCC1 do in these assays?
VACV Venus inh: inactive; AmpC inh no detg: inactive; AmpC detergent: inconclusive; VACV mCherry inh: inactive

Results for COC1=C(Nc2ccc(O)cc2)C(=O)c2ccccc2C1=O ?
VACV Venus inh: 15.8µM; AmpC inh no detg: inactive; AmpC detergent: inactive; VACV mCherry inh: 14.1µM

Results for CCN(CC)C(=O)[C@H]1C[C@H](CC(=O)NC/C=C(\C)CCC=C(C)C)C(=O)N2CCc3c([nH]c4cc(-c5ccco5)ccc34)[C@]12C ?
VACV Venus inh: 12.6µM; AmpC inh no detg: inactive; VACV mCherry inh: inconclusive

What do the screens show for `O=C(CSc1ncnc2sccc12)Nc1ccc(S(=O)(=O)N2CCOCC2)cc1`?
VACV Venus inh: inconclusive; AmpC inh no detg: inactive; AmpC detergent: inconclusive; VACV mCherry inh: inconclusive

What do the screens show for `CCN(c1ccccc1)S(=O)(=O)c1ccc(Cl)c(NC(=O)COC(=O)c2cc(O)c3ccccc3c2O)c1`?
AmpC inh no detg: 4µM; AmpC detergent: inactive

How did C=CCN=c1scc(-c2ccco2)n1/N=C/c1ccc(O)c(O)c1O do in these assays?
VACV Venus inh: inactive; AmpC inh no detg: 4.5µM; AmpC detergent: inactive; VACV mCherry inh: inactive

How did N#CC1=C(N)Oc2c(ccc3cccnc23)C1c1ccccc1 (stereo unspecified) do in these assays?
AmpC inh no detg: inactive; AmpC detergent: inactive

Results for O=C(CSCc1cc(=O)[nH][nH]1)Nc1ccc(F)cc1 ?
VACV Venus inh: inactive; AmpC inh no detg: inactive; AmpC detergent: inconclusive; VACV mCherry inh: inactive

Results for C#CCN(Cc1ccc(OC)cc1)S(=O)(=O)C=C ?
VACV Venus inh: 28µM; VACV mCherry inh: inconclusive
